# Assay results as given in the supplement of paper PMC12645437, “Orthogonal IMiD-Degron Pairs Induce Selective Protein Degradation in Cells” (ACS Chemical Biology, 2025).
# Over roughly 8,300 sequences, “log2 fold change of degron read counts, EGFP-low vs EGFP+ sorted cells (limma voom), compound-induced degradation” has its median near -1.1; the highest 2% begin near 3.2. This is one part of a sample in which the highest values are shown more often than they occur.
# Biological target: T1, CRBN, Q96SW2
# T1 chain: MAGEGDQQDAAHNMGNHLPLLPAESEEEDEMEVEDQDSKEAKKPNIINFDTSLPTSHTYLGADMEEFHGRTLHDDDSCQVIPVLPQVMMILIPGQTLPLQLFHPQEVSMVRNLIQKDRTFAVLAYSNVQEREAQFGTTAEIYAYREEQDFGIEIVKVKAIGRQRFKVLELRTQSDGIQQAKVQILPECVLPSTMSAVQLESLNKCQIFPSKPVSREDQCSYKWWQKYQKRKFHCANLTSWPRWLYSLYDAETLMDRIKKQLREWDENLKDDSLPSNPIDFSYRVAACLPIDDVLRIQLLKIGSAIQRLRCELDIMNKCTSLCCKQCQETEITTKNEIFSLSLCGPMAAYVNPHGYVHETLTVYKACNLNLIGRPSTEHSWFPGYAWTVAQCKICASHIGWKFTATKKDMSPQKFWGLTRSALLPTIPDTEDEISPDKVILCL
# Experiment: log2 fold change of degron read counts, EGFP-low vs EGFP+ sorted cells (limma voom), compound-induced degradation; higher = more compound-induced degradation of the degron-EGFP fusion; degrons are variants of IKZF1/3 zinc finger 2; compound dose not given here
# Conditions: Jurkat, 18 h
# Protocol: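 Pooled library of 8380 IKZF3 ZF2 degron mutants (positions 146-167 varied within the IKZF3 130-189 degron; only the varied core is printed, flanks not printed) fused to EGFP with IRES-mCherry, lentivirally expressed in Jurkat cells. mCherry+ cells were treated with one IMiD compound for 18 h (dose not stated) and FACS-sorted into EGFP-low and EGFP+ populations. Degron sequences were counted by NGS, and log2FC (EGFP-low vs EGFP+) was estimated by limma voom over 3 biological replicates.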
# [1] = compound: compound 19 (5-tert-butyl-thalidomide)
# [2] = compound: compound 22 (5-morpholino-thalidomide)
# [3] = compound: compound 33 (diphenyl IMiD analogue)
# 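Note: pooled lentiviral library of zinc finger degron-EGFP fusions in mCherry-positive Jurkat cells, FACS-sorted after compound exposure, with degron abundance counted by next-generation sequencing.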
sequence,measurement,setting,value
"FGCPQCGAMFTQKGNLLRHIKL [46F_47G_49P_50Q_52G_53A_54M_55F_67L_, Q9UKT9]",log2 fold change of degron read counts,[1],1.86
same,log2 fold change of degron read counts,[2],-1.68
same,log2 fold change of degron read counts,[3],0.259
same,log2 fold change of degron read counts,compound: thalidomide,-2.04
"LICEICGFVCTQKGNLLRHIKL [46L_47I_49E_50I_52G_53F_54V_55C_67L_, Q9UKT9]",log2 fold change of degron read counts,[1],-0.507
same,log2 fold change of degron read counts,[2],0.245
same,log2 fold change of degron read counts,[3],1.34
same,log2 fold change of degron read counts,compound: thalidomide,1.57
"FECNQCGANFTQKGNLLRHIKL [46F_47E_49N_50Q_52G_53A_54N_55F_67L_, Q9UKT9]",log2 fold change of degron read counts,[1],-3.06
same,log2 fold change of degron read counts,[2],-3.6
same,log2 fold change of degron read counts,[3],-1.14
same,log2 fold change of degron read counts,compound: thalidomide,-1.62
"FCCDICGAQFTQKGNLLRHIKL [46F_47C_49D_50I_52G_53A_54Q_55F_67L_, Q9UKT9]",log2 fold change of degron read counts,[1],1.75
same,log2 fold change of degron read counts,[2],1.58
same,log2 fold change of degron read counts,[3],1.41
same,log2 fold change of degron read counts,compound: thalidomide,0.205
"FQCDICGAQFTQKGNLLRHIKL [46F_47Q_49D_50I_52G_53A_54Q_55F_67L_, Q9UKT9]",log2 fold change of degron read counts,[1],-0.785
same,log2 fold change of degron read counts,[2],1.6
same,log2 fold change of degron read counts,[3],1.09
same,log2 fold change of degron read counts,compound: thalidomide,2.9
"FTCDICGAQFTQKGNLLRHIKL [46F_47T_49D_50I_52G_53A_54Q_55F_67L_, Q9UKT9]",log2 fold change of degron read counts,[1],-0.504
same,log2 fold change of degron read counts,[2],1.41
same,log2 fold change of degron read counts,[3],1.33
same,log2 fold change of degron read counts,compound: thalidomide,1.15
"FFCDICGAQFTQKGNLLRHIKL [46F_47F_49D_50I_52G_53A_54Q_55F_67L_, Q9UKT9]",log2 fold change of degron read counts,[1],3.41
same,log2 fold change of degron read counts,[2],3.28
same,log2 fold change of degron read counts,[3],1.67
same,log2 fold change of degron read counts,compound: thalidomide,0.0187
"FHCDICGAQFTQKGNLLRHIKL [46F_47H_49D_50I_52G_53A_54Q_55F_67L_, Q9UKT9]",log2 fold change of degron read counts,[1],1.04
same,log2 fold change of degron read counts,[2],1.14
same,log2 fold change of degron read counts,[3],-0.0246
same,log2 fold change of degron read counts,compound: thalidomide,-1.24
"FYCDICGAQFTQKGNLLRHIKL [46F_47Y_49D_50I_52G_53A_54Q_55F_67L_, Q9UKT9]",log2 fold change of degron read counts,[1],3.18
same,log2 fold change of degron read counts,[2],3.55
same,log2 fold change of degron read counts,[3],2.11
same,log2 fold change of degron read counts,compound: thalidomide,-0.00703
"FDCDICGAQFTQKGNLLRHIKL [46F_47D_49D_50I_52G_53A_54Q_55F_67L_, Q9UKT9]",log2 fold change of degron read counts,[1],0.389
same,log2 fold change of degron read counts,[2],-1.35
same,log2 fold change of degron read counts,[3],-1.71
same,log2 fold change of degron read counts,compound: thalidomide,-1.04
"FWCDICGAQFTQKGNLLRHIKL [46F_47W_49D_50I_52G_53A_54Q_55F_67L_, Q9UKT9]",log2 fold change of degron read counts,[1],2.88
same,log2 fold change of degron read counts,[2],3.68
same,log2 fold change of degron read counts,[3],1.52
same,log2 fold change of degron read counts,compound: thalidomide,0.174
"FLCDICGAQFTQKGNLLRHIKL [46F_47L_49D_50I_52G_53A_54Q_55F_67L_, Q9UKT9]",log2 fold change of degron read counts,[1],-0.363
same,log2 fold change of degron read counts,[2],-1.53
same,log2 fold change of degron read counts,[3],0.682
same,log2 fold change of degron read counts,compound: thalidomide,0.0613
"FSCPQCGARFTQKGNLLRHIKL [46F_47S_49P_50Q_52G_53A_54R_55F_67L_, Q9UKT9]",log2 fold change of degron read counts,[1],0.264
same,log2 fold change of degron read counts,[2],-0.514
same,log2 fold change of degron read counts,[3],-0.493
same,log2 fold change of degron read counts,compound: thalidomide,-0.61
"LRCPICGFHCTQKGNLLRHIKL [46L_47R_49P_50I_52G_53F_54H_55C_67L_, Q9UKT9]",log2 fold change of degron read counts,[1],-0.0105
same,log2 fold change of degron read counts,[2],0.25
same,log2 fold change of degron read counts,[3],1.59
same,log2 fold change of degron read counts,compound: thalidomide,2.32
"FECEICGHTFTQKGNLLRHIKL [46F_47E_49E_50I_52G_53H_54T_55F_67L_, Q9UKT9]",log2 fold change of degron read counts,[1],-3.53
same,log2 fold change of degron read counts,[2],-3.12
same,log2 fold change of degron read counts,[3],-2.68
same,log2 fold change of degron read counts,compound: thalidomide,-2.57
"FECNVCGACFTQKGNLLRHIKL [46F_47E_49N_50V_52G_53A_54C_55F_67L_, Q9UKT9]",log2 fold change of degron read counts,[1],-1.77
same,log2 fold change of degron read counts,[2],-2.3
same,log2 fold change of degron read counts,[3],0.438
same,log2 fold change of degron read counts,compound: thalidomide,0.297
"FYCEICGAIFTQKGNLLRHIKL [46F_47Y_49E_50I_52G_53A_54I_55F_67L_, Q9UKT9]",log2 fold change of degron read counts,[1],3.43
same,log2 fold change of degron read counts,[2],3.53
same,log2 fold change of degron read counts,[3],2.4
same,log2 fold change of degron read counts,compound: thalidomide,0.401
"FACEICGAIFTQKGNLLRHIKL [46F_47A_49E_50I_52G_53A_54I_55F_67L_, Q9UKT9]",log2 fold change of degron read counts,[1],3.52
same,log2 fold change of degron read counts,[2],1.96
same,log2 fold change of degron read counts,[3],0.532
same,log2 fold change of degron read counts,compound: thalidomide,0.207
"FDCEICGAIFTQKGNLLRHIKL [46F_47D_49E_50I_52G_53A_54I_55F_67L_, Q9UKT9]",log2 fold change of degron read counts,[1],-0.448
same,log2 fold change of degron read counts,[2],-0.893
same,log2 fold change of degron read counts,[3],-0.134
same,log2 fold change of degron read counts,compound: thalidomide,-0.014
"FECEICGAIFTQKGNLLRHIKL [46F_47E_49E_50I_52G_53A_54I_55F_67L_, Q9UKT9]",log2 fold change of degron read counts,[1],-1.24
same,log2 fold change of degron read counts,[2],-1.08
same,log2 fold change of degron read counts,[3],1.05
same,log2 fold change of degron read counts,compound: thalidomide,2.4
"FWCEICGAIFTQKGNLLRHIKL [46F_47W_49E_50I_52G_53A_54I_55F_67L_, Q9UKT9]",log2 fold change of degron read counts,[1],3.17
same,log2 fold change of degron read counts,[2],3.55
same,log2 fold change of degron read counts,[3],2.41
same,log2 fold change of degron read counts,compound: thalidomide,0.519
"FRCEICGAIFTQKGNLLRHIKL [46F_47R_49E_50I_52G_53A_54I_55F_67L_, Q9UKT9]",log2 fold change of degron read counts,[1],-1.64
same,log2 fold change of degron read counts,[2],-0.637
same,log2 fold change of degron read counts,[3],1.17
same,log2 fold change of degron read counts,compound: thalidomide,1.56
"FHCEICGAIFTQKGNLLRHIKL [46F_47H_49E_50I_52G_53A_54I_55F_67L_, Q9UKT9]",log2 fold change of degron read counts,[1],1.06
same,log2 fold change of degron read counts,[2],0.746
same,log2 fold change of degron read counts,[3],0.49
same,log2 fold change of degron read counts,compound: thalidomide,-0.388
"FICEICGAIFTQKGNLLRHIKL [46F_47I_49E_50I_52G_53A_54I_55F_67L_, Q9UKT9]",log2 fold change of degron read counts,[1],-0.706
same,log2 fold change of degron read counts,[2],0.427
same,log2 fold change of degron read counts,[3],2.23
same,log2 fold change of degron read counts,compound: thalidomide,1.71
"FNCEICGAIFTQKGNLLRHIKL [46F_47N_49E_50I_52G_53A_54I_55F_67L_, Q9UKT9]",log2 fold change of degron read counts,[1],0.366
same,log2 fold change of degron read counts,[2],-0.376
same,log2 fold change of degron read counts,[3],-0.467
same,log2 fold change of degron read counts,compound: thalidomide,-0.484
"FGCEICGAIFTQKGNLLRHIKL [46F_47G_49E_50I_52G_53A_54I_55F_67L_, Q9UKT9]",log2 fold change of degron read counts,[1],2.93
same,log2 fold change of degron read counts,[2],2.72
same,log2 fold change of degron read counts,[3],1.73
same,log2 fold change of degron read counts,compound: thalidomide,0.804
"FSCEICGAIFTQKGNLLRHIKL [46F_47S_49E_50I_52G_53A_54I_55F_67L_, Q9UKT9]",log2 fold change of degron read counts,[1],2.19
same,log2 fold change of degron read counts,[2],1.4
same,log2 fold change of degron read counts,[3],1.65
same,log2 fold change of degron read counts,compound: thalidomide,0.91
"FFCEICGAIFTQKGNLLRHIKL [46F_47F_49E_50I_52G_53A_54I_55F_67L_, Q9UKT9]",log2 fold change of degron read counts,[1],3.4
same,log2 fold change of degron read counts,[2],3.61
same,log2 fold change of degron read counts,[3],1.62
same,log2 fold change of degron read counts,compound: thalidomide,0.938
